Source: PubChem (National Center for Advancing Translational Sciences (NCATS))
The list is not random: actives were taken first. Their share in the collection is about 10%.
3T3 cytotox: kills NIH 3T3 cells; Potency, µM (highest dose often 96.7 µM), hits mostly inhibitors; 4.3% of 94,000 active; NIH 3T3 viability, CellTiter-Glo ATP luminescence, 48-72 h; further: nearly all actives have a fitted effect of over 55% in size
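Cytotoxicity is measured as loss of cellular ATP: NIH 3T3 cells (400/well) are exposed to compound for 48 or 72 hr at 37 °C, then CellTiter-Glo luminescence is imaged after 10 min at room temperature.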
hNpr1 antagonist: human Npr1 receptor antagonism; 1.6% of 76,000 active; HEK293 hNpr1 GloSensor cGMP, ANP-stimulated luminescence; P16066; AID 1347048; Potency, µM (top dose mostly 46.3 µM), usual class: inhibitors; calls by dose curve; further: nearly all actives have a fitted effect of over 60% in size
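Compound pre-incubated 30 min at room temperature on GloSensor-loaded HEK293 cells stably carrying hNpr1 and the pGS-40F cGMP biosensor. Stimulation uses hNppA at 0.1 nM final; luminescence is taken at baseline and 20 min post-agonist.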
GPT2 inh: GPT2 alanine aminotransferase inhibition; Recombinant GPT2, coupled pyruvate oxidase/HRP Amplex Red fluorescence; Potency, µM (doses to about 57.7 µM), usual class: inhibitors; 0.25% of 100,000 active; further: nearly all actives have a fitted effect of over 60% in size
Target sequence (Q8TD30 whole entry, looked up): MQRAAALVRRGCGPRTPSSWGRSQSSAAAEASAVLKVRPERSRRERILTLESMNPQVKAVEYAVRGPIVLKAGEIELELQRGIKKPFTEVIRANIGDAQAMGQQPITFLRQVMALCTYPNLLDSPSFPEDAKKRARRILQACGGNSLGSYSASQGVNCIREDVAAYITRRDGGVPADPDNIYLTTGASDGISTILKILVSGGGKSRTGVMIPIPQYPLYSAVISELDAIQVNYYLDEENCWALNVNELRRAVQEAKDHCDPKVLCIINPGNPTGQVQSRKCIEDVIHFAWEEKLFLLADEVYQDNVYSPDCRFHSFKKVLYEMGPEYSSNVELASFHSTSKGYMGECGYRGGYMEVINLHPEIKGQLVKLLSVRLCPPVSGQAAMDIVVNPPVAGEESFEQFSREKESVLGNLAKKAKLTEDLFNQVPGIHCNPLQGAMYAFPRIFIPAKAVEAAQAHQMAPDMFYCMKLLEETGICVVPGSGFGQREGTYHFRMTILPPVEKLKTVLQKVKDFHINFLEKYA
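Inhibition is scored from Amplex Red fluorescence generated when pyruvate oxidase and HRP act on pyruvate released by GPT2. Reactions contain 10ng/uL enzyme, 250uM a-KG and 2mM L-alanine and run 30 min at room temperature.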
FLuc inh-1: Photinus pyralis luciferase inhibition; 2.5% of 76,000 active; Potency, µM (highest dose often 115 µM), most hits filed as inhibitors; purified P. pyralis luciferase, luminescence, biochemical; further: nearly all actives have a fitted effect of over 65% in size
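Purified P. pyralis luciferase (10nM final) in 50mM Tris acetate pH 7.5, 10mM Mg acetate, 0.01% Tween-20, 0.05% BSA with 10uM D-luciferin and 10uM ATP. Compounds titrated qHTS. Luminescence imaged on CCD.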
HEK cytotox: HEK 293 cell cytotoxicity | HEK 293 viability, ATP luminescence (CellTiter-Glo), 48-72 h | Potency, µM (titrated, usually from 115 µM), hits mostly inhibitors | AID 1345083 | 6.6% of 94,000 active; further: nearly all actives have a fitted effect of over 60% in size
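HEK 293 seeded at 250 cells/well receive compound via pintool. After 48 or 72 hr at 37 degree Celsius, 5% CO2 and 95% humidity, CellTiter-Glo is dispensed and luminescence read following 10 min at room temperature.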
FLuc SDR -ATP: binders stabilizing firefly luciferase, without ATP. shares compounds with FLuc inh-1. Purified FLuc-C-HiBiT, Nano-Glo HiBiT luminescence, no ATP. Potency, µM (series often up to 32.7 µM), usual class: activators. 7.8% of 1,300 active. AID 1963318; further: nearly all actives have a fitted effect of over 55% in size
FLuc SDR ATP: binders stabilizing firefly luciferase, plus ATP | 8.7% of 1,300 active | purified FLuc-C-HiBiT + ATP, HiBiT complementation luminescence | Potency, µM (doses to about 32.7 µM), actives largely listed as activators | shares compounds with FLuc inh-1;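 further: signal reports ligand binding via conformational change of the enzyme rather than luciferase catalysis; nearly all actives have a fitted effect of over 55% in size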
FLuc inh-2: firefly luciferase enzyme inhibition; shares compounds with FLuc inh-1; purified FLuc-C-HiBiT enzyme, luciferin luminescence; Potency, µM (top dose mostly 32.7 µM), usual class: inhibitors; 42% of 1,300 active; AID 1963320; further: nearly all actives have a fitted effect of over 70% in size
Large screens that a line does not name were inactive (follow-up assays come after a bar, where shown). Unless noted, the call rests on the fitted dose curve; in most records, active means well fitted curve in the direction sought with a large enough effect; inconclusive means small, poorly fitted or top-dose-only effect, or another doubt; inactive means no such curve, though single readings can be large; an effect the other way counts as inactive or inconclusive.

COc1ccc(NC(=O)N[C@@H]2C=C[C@@H](c3c(C)nn(-c4ccc(C(C)C)cc4)c3C)C2)cc1	3T3 cytotox inconclusive, FLuc inh-1 7.9µM, HEK cytotox inconclusive | FLuc SDR -ATP inactive | FLuc SDR ATP inactive | FLuc inh-2 inactive
Cc1nn(-c2ccccc2)c2c1C(C(C)C)N(C1CCCN(C(=O)N(C)C)C1)C2=O (stereo not drawn)	none (no result: hNpr1 antagonist, GPT2 inh, FLuc inh-1)
O=C(NCc1ccccc1F)C1CCCN(Cc2cccc(-c3ccc(F)cc3F)c2)C1 (stereo not drawn)	3T3 cytotox inconclusive, HEK cytotox inconclusive (no result: hNpr1 antagonist, FLuc inh-1)
O=C1CS(=O)C2(CCN(S(=O)(=O)Cc3ccccc3)CC2)N1CC1CC1 (stereo not drawn)	none
Cn1nc(C(=O)NCc2cccnc2)c2c1CN(C(=O)COc1ccccc1)C2	none (no result: hNpr1 antagonist, FLuc inh-1)
COc1ccc(-c2nc3ccccc3s2)cc1NC(=O)c1cc(OC)c(OC)c(OC)c1	none (no result: 3T3 cytotox, hNpr1 antagonist, GPT2 inh, FLuc inh-1, HEK cytotox) | FLuc SDR -ATP inactive | FLuc SDR ATP inactive | FLuc inh-2 inconclusive
COc1ccc2cc(C3CN(Cc4nc(C(N)=O)no4)CCO3)ccc2c1 (stereo not drawn)	none
O=C(O)c1cccc(-c2noc(-c3cccc(C(F)(F)F)c3)n2)c1	none (no result: 3T3 cytotox, hNpr1 antagonist, GPT2 inh, FLuc inh-1, HEK cytotox) | FLuc SDR -ATP inconclusive | FLuc SDR ATP 0.039µM | FLuc inh-2 0.016µM
O=C(NCc1ccc(Cl)cc1)c1nc2sccn2c1-c1cccc(C(F)(F)F)c1	3T3 cytotox inconclusive, HEK cytotox inconclusive (no result: hNpr1 antagonist, FLuc inh-1)
CNc1ccc(-c2nc3ccccc3s2)cc1	none (no result: 3T3 cytotox, hNpr1 antagonist, GPT2 inh, FLuc inh-1, HEK cytotox) | FLuc SDR -ATP 1.76µM | FLuc SDR ATP 1.11µM | FLuc inh-2 0.0785µM
CCn1ncc(NC(=O)Cn2ncc3cc(-c4cc(F)ccc4F)ccc32)n1	3T3 cytotox inconclusive, hNpr1 antagonist inconclusive
CCN1c2cc(C(=O)Nc3ccc(C(N)=O)cc3)ccc2C(=O)N2CCCCCC21 (stereo not drawn)	3T3 cytotox inconclusive, HEK cytotox inconclusive
Cc1ccc2oc(C(=O)N(C)Cc3cc(-c4ccccc4)no3)c(C)c2c1	HEK cytotox inconclusive
COc1ccc(CN2CC(COc3ccccc3)C3(C2)CN(c2ccccc2)C3)cc1O (stereo not drawn)	3T3 cytotox inconclusive, HEK cytotox 28µM | FLuc SDR -ATP inactive | FLuc SDR ATP inactive | FLuc inh-2 inactive
CCOC(=O)[C@@H]1[C@@H](OC)C(=O)N(C)C12CCN(C(=O)OCc1ccccc1)CC2	3T3 cytotox inconclusive (no result: hNpr1 antagonist, GPT2 inh, FLuc inh-1)
Nc1ncc(-c2ccc(-c3cc(NC4CCCC4)nc4[nH]ccc34)cc2)[nH]1	FLuc inh-1 inconclusive
CC(C)n1cnnc1CC1CCN(C(=O)Nc2ccc3c(c2)OCCO3)CC1	FLuc inh-1 7.9µM | FLuc SDR -ATP inactive | FLuc SDR ATP inconclusive | FLuc inh-2 9.9µM
CC(=O)NC1(C)CCN(Cc2ccc(-c3ccc([S+](C)(=O)[O-])cc3)cc2)C1 (stereo not drawn)	HEK cytotox inconclusive
Cc1ccc(-c2cc3c(=O)n(CCNC(=O)c4cccc(C#N)c4)ccn3n2)c(C)c1	3T3 cytotox 35.5µM, hNpr1 antagonist inconclusive, FLuc inh-1 2µM, HEK cytotox 44.7µM | FLuc SDR -ATP inconclusive | FLuc SDR ATP inconclusive | FLuc inh-2 3.13µM
